# According to publication PMC7826789 (International Journal of Molecular Sciences, 2021):
# Assays:
# Conditions in all cases: Compound Concentration (nM):1000
# MYLK4 = tested on: MYLK4
# MYLK = tested on: MYLK
# MYO3A = tested on: MYO3A
# MYO3B = tested on: MYO3B
# NDR1 = tested on: T1, NDR1
# T1 construct: gene STK38
# NDR2 = tested on: T2, NDR2
# T2 construct: gene STK38L
# NEK10 = tested on: NEK10
# NEK11 = tested on: NEK11
# NEK1 = tested on: NEK1
# NEK2 = tested on: NEK2
# NEK3 = tested on: NEK3
# NEK4 = tested on: NEK4
# NEK5 = tested on: NEK5
# NEK6 = tested on: NEK6
# NEK7 = tested on: NEK7
# NEK9 = tested on: NEK9
# NIK = tested on: T3, NIK
# T3 construct: gene MAP3K14
# NIM1 = tested on: T4, NIM1
# T4 construct: gene MGC42105
# NLK = tested on: NLK
# OSR1 = tested on: T5, OSR1
# T5 construct: gene OXSR1
# 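Also: KINOMEscan scanMAX binding as percent activity remaining versus control; lower means stronger binding.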
SMILES,Percent Control (MYLK4),Percent Control (MYLK),Percent Control (MYO3A),Percent Control (MYO3B),Percent Control (NDR1),Percent Control (NDR2),Percent Control (NEK10),Percent Control (NEK11),Percent Control (NEK1),Percent Control (NEK2),Percent Control (NEK3),Percent Control (NEK4),Percent Control (NEK5),Percent Control (NEK6),Percent Control (NEK7),Percent Control (NEK9),Percent Control (NIK),Percent Control (NIM1),Percent Control (NLK),Percent Control (OSR1)
COc1cc(C)c(N(C)C(=O)CN(C)C)cc1Nc1nc(Nc2cccc(F)c2C(N)=O)c2cc[nH]c2n1 [GSK2219385],100%,10%,96%,100%,100%,85%,52%,100%,100%,72%,94%,100%,94%,100%,91%,90%,100%,80%,95%,100%
COc1ccc(COc2ccc(Cc3cnc(N)nc3N)cc2OC)cc1 [GW632580X],100%,100%,92%,100%,93%,86%,95%,100%,100%,84%,97%,77%,100%,95%,77%,85%,94%,86%,100%,100%
COc1cc2ncnc(Nc3ccc4c(cnn4Cc4ccccc4)c3)c2cc1OC.Cl [GW282449A],100%,100%,100%,100%,100%,100%,100%,100%,95%,100%,100%,100%,100%,100%,96%,100%,100%,100%,100%,100%
Cl.O=C(Nc1ccc(Oc2ccc3[nH]c(NC(=O)c4ccccc4)nc3c2)cc1)Nc1cc(C(F)(F)F)ccc1F [GW709042A],100%,99%,100%,100%,100%,100%,100%,100%,89%,100%,98%,83%,95%,92%,100%,20%,100%,88%,95%,100%
CCS(=O)(=O)c1ccc(OC)c(Nc2ncc(-c3cccc(F)c3)o2)c1 [GW621970X],100%,100%,100%,100%,100%,100%,100%,93%,84%,100%,100%,100%,95%,100%,100%,100%,93%,100%,100%,100%
C[C@@H](Oc1cc(-n2cnc3ccc(OC4CCN(C)CC4)cc32)sc1C(N)=O)c1ccccc1Cl [GSK579289A],62%,81%,74%,87%,98%,88%,92%,100%,60%,9.5%,92%,79%,63%,100%,69%,19%,82%,51%,100%,100%
NS(=O)(=O)c1ccc(N/N=C2\C(=O)Nc3ccc(-c4cnco4)cc32)cc1 [GW276655],49%,50%,77%,100%,67%,68%,89%,93%,71%,100%,96%,99%,72%,77%,82%,79%,37%,84%,100%,100%
COc1ccc2c(-c3ccnc(Nc4cccc(OC(F)(F)F)c4)n3)cnn2n1 [GW810372X],60%,100%,100%,100%,100%,96%,100%,100%,85%,100%,22%,80%,7.6%,39%,3.6%,47%,96%,77%,81%,100%
NS(=O)(=O)c1ccc(N/N=C2\C(=O)Nc3ccc(Cl)cc32)cc1 [GW280670X],100%,80%,100%,100%,91%,100%,100%,100%,100%,100%,100%,100%,100%,100%,100%,100%,100%,100%,100%,100%
COc1cc(/C=N/Nc2ncnc3[nH]ncc23)ccc1O [GW578748X],38%,68%,100%,100%,73%,100%,100%,28%,70%,100%,43%,98%,100%,100%,96%,100%,100%,37%,100%,100%
COc1ccccc1-c1cc(/C=C2\C(=O)Nc3ncc(Br)cc32)cc(Br)c1O [GW442130X],100%,100%,75%,100%,97%,74%,100%,100%,95%,100%,100%,100%,100%,100%,100%,100%,100%,100%,100%,77%
Nc1ncnc2occ(-c3ccc(NC(=O)Nc4cc(C(F)(F)F)ccc4F)cc3)c12 [GW770249X],100%,100%,9.7%,15%,94%,100%,100%,100%,89%,77%,98%,71%,82%,100%,100%,38%,100%,100%,100%,100%
O=C1Nc2ccc(C(=O)c3ccco3)cc2C1=Cc1cc(Cl)c(O)c(Cl)c1 [GW406108X],69%,51%,34%,100%,95%,88%,3.3%,100%,78%,83%,100%,83%,100%,94%,100%,100%,100%,93%,100%,100%
CC1=C(C(=O)Nc2ccc3[nH]ncc3c2)C(c2ccc3ccccc3c2)CC(=O)N1 (centres unmarked) [GSK270822A],78%,93%,90%,100%,28%,61%,65%,81%,87%,85%,70%,84%,100%,100%,77%,70%,82%,77%,98%,74%
COc1cc(N2CCN(C(C)C)CC2)ccc1Nc1nc(Nc2ccc(F)cc2C(=O)NC[C@@H](O)CO)c2cc[nH]c2n1 [GSK1392956A],82%,0.3%,88%,100%,99%,91%,34%,100%,82%,99%,100%,100%,83%,100%,100%,100%,100%,96%,100%,89%
COc1cccc(-n2ncc3c(N/N=C/c4ccncc4)ncnc32)c1 [GW784752X],100%,89%,100%,100%,96%,100%,84%,100%,84%,100%,86%,100%,100%,100%,92%,90%,100%,86%,91%,99%
COc1cccc(-c2c[nH]c3c(N/N=C/c4ccncc4)ncnc23)c1 [GW814408X],100%,100%,100%,100%,93%,98%,92%,100%,95%,100%,69%,100%,82%,100%,100%,100%,68%,92%,97%,100%
CN(C)CCNC(=O)Nc1ccc(N(C)c2ccnc(Nc3ccc(CS(C)(=O)=O)cc3)n2)cc1.Cl [GW830900A],100%,100%,99%,92%,86%,100%,87%,100%,92%,90%,63%,100%,91%,96%,93%,96%,88%,88%,82%,100%
COc1ccc2cc(-c3c(-c4ccncc4)nc(-c4ccc(S(C)(=O)=O)cc4C)n3C)ccc2c1 [SB-633825],93%,82%,53%,18%,77%,63%,69%,90%,100%,93%,65%,75%,35%,91%,65%,57%,53%,63%,81%,70%
